Measured values reported in the supplement of paper PMC10849652.
Of roughly 7,900 targets only a part is listed; those with a hit were picked by preference. About 0.6% of all pairs of compound and target were hits.

Experiments:
Experiment in all cases: log2 fold change, soluble protein after heating vs DMSO (PISA); higher = thermal stabilisation; K562 cells, 10 uM, 30 min; active = over 0.2 and 3.5 SD of the protein, either way, in both replicates (recomputed)
[1] = compound: CC[C@@H]1C(=O)N(C)c2cnc(Nc3ccc(C(=O)NC4CCN(C)CC4)cc3OC)nc2N1C1CCCC1
Procedure, shortened: (§1)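 Values are thermal stability changes relative to control samples and are taken from duplicates. They are stated as log2 fold changes. Before quantification by TMTpro 16plex LC-MS/MS with equalised channel sums, K562 cells at 2×10^6 cells/mL were treated with 10 μM compound for 30 min, heated in aliquots for 3 min across 48°C-58°C, pooled, extracted in PBS with 0.5% NP-40 at 4°C, and centrifuged at 21,000xg for 90 min to give the soluble supernatant.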

volasertib = compound: CC[C@@H]1C(=O)N(C)c2cnc(Nc3ccc(C(=O)N[C@H]4CC[C@H](N5CCN(CC6CC6)CC5)CC4)cc3OC)nc2N1C(C)C [volasertib]
Procedure, shortened: as §1

[2] = compound: CC[C@H](C)N1C=C(C2=C(C=C(C=C21)C3=CN=C(C=C3)N4CCNCC4)C(=O)NCC5=C(C=C(NC5=O)C)C)C
Procedure, shortened: as §1

epoxomicin = compound: CC[C@H](C)[C@@H](C(=O)N[C@@H]([C@@H](C)O)C(=O)N[C@@H](CC(C)C)C(=O)[C@]1(CO1)C)NC(=O)[C@H]([C@@H](C)CC)N(C)C(=O)C [epoxomicin]
Procedure, shortened: as §1

[3] = compound: CCn1c(C(=O)N(C2CC2)C2CC2)cc2c3c(ncn3C)c(Nc3cc(C)n(C)n3)nc21
Procedure, shortened: as §1

[4] = compound: CCn1cc(-c2ccnc3[nH]c(-c4cccc(CN(C)C)c4)cc23)c(-c2ccc(NC(=O)N(C)C)cc2)n1
Procedure, shortened: as §1

[5] = compound: CN(C)CC(=O)Nc1ccc2[nH]c(=O)c3ccccc3c2c1
Procedure, shortened: as §1

rosiglitazone = compound: CN(CCOC1=CC=C(C=C1)C[C@H]2C(=O)NC(=O)S2)C3=CC=CC=N3 (racemic) [rosiglitazone]
Procedure, shortened: as §1

[6] = compound: CN1C2=C(C3=C1C(=O)N(N=C3)CC4=CC(=CC=C4)N)SC(=C2)S(=O)C
Procedure, shortened: as §1

[7] = compound: CN1CCC(CNc2ccc3ncc(-c4cccc(OC(F)(F)F)c4)n3n2)CC1
Procedure, shortened: as §1

Measured: log2 fold change

ELOVL5 isoform 2 (UniProt Q9NYP7)
active: [7] -0.691
inactive: [1] -0.227 | volasertib -0.164 | [2] 0.026 | epoxomicin -0.034 | [3] 0.049 | [4] -0.206 | [5] 0.021 | rosiglitazone 0.122 | [6] -0.044

FAM160B1 (UniProt Q5W0V3)
inactive: [1] -0.007 | volasertib -0.043 | [2] 0.07 | epoxomicin 0 | [3] 0.027 | [4] -0.057 | [5] -0.052 | rosiglitazone 0.009 | [6] -0.056 | [7] -0.254

FAM118B (UniProt Q9BPY3)
inactive: [1] -0.087 | [2] 0.035 | epoxomicin 0.036 | [3] -0.008 | [4] -0.067 | [5] 0.11 | rosiglitazone 0.026
active: volasertib -0.445 | [7] -0.373

ELF1 (UniProt P32519)
inactive: [1] 0.116 | volasertib -0.516 | [2] 0.185 | epoxomicin 0.117 | [3] -0.161 | [6] 0.027

ELAC1 (UniProt Q9H777)
Sequence of UniProt Q9H777 (Q9H777 whole entry, looked up): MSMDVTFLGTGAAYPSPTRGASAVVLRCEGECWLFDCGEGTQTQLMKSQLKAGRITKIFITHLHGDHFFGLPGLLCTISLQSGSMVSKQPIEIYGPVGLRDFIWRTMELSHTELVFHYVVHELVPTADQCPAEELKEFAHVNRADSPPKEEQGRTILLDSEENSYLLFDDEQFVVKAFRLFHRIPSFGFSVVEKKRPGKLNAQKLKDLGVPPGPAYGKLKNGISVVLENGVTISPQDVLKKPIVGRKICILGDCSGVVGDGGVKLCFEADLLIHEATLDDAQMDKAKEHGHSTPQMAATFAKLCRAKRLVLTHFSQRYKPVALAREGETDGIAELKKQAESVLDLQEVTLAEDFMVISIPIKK
active: [4] -0.488
inactive: [1] -0.067 | volasertib 0.055 | [2] 0.046 | epoxomicin -0.002 | [3] -0.073 | [5] 0 | [6] 0.079 | [7] -0.227

EEF2K (UniProt O00418)
inactive: [1] -0.046 | volasertib -0.395 | epoxomicin 0.093 | [3] 0.102 | [4] 0.028 | [5] 0.096 | [7] -0.188

FAM118A (UniProt Q9NWS6)
active: [1] -0.812
inactive: volasertib -0.54 | [2] 0.136 | epoxomicin 0.118 | [4] -0.075 | [5] 0.222 | rosiglitazone -0.02 | [6] -0.007 | [7] -0.142

DNAL1 (UniProt Q4LDG9)
Sequence of UniProt Q4LDG9 (Q4LDG9 whole entry, looked up): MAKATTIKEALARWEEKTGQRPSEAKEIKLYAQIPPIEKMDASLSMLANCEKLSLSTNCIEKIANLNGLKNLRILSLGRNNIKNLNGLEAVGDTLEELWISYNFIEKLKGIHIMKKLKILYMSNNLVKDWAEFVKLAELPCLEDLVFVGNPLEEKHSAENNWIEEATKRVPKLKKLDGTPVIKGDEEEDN
inactive: epoxomicin 0.082 | [5] 0.103 | rosiglitazone -0.683 | [6] -0.256

DHPS (UniProt M0R1T2)
inactive: rosiglitazone -0.057

EIF4G1 (UniProt Q04637)
inactive: [4] 0.062 | [5] 0 | [6] 0.224
active: [7] -0.552

DLK1 (UniProt P80370)
inactive: epoxomicin 0.012 | [5] -0.016 | [6] 0.127
active: [1] 0.43

ENTR1 (UniProt Q96C92)
Sequence of UniProt Q96C92 (Q96C92 whole entry, looked up): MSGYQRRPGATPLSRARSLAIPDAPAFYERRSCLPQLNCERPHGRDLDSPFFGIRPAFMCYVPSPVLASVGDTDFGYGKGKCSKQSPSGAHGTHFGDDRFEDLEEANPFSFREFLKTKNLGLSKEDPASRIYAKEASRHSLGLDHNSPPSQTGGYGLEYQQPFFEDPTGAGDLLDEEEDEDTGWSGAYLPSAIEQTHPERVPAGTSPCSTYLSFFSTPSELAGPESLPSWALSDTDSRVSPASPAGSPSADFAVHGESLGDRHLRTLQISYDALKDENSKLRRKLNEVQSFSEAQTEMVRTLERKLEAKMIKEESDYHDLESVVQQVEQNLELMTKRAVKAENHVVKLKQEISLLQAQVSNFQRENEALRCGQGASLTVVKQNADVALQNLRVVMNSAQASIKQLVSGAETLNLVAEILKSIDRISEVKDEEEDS
inactive: volasertib 0.167 | [3] -0.03 | [5] -0.107 | [6] 0.183

EDRF1 (UniProt Q3B7T1)
inactive: [1] 0.046 | epoxomicin 0.009 | [3] -0.089 | [4] -0.046 | rosiglitazone 0.004 | [6] 0.006 | [7] -0.014

DCAF12 (UniProt Q5T6F0)
Sequence of UniProt Q5T6F0 (Q5T6F0 whole entry, looked up): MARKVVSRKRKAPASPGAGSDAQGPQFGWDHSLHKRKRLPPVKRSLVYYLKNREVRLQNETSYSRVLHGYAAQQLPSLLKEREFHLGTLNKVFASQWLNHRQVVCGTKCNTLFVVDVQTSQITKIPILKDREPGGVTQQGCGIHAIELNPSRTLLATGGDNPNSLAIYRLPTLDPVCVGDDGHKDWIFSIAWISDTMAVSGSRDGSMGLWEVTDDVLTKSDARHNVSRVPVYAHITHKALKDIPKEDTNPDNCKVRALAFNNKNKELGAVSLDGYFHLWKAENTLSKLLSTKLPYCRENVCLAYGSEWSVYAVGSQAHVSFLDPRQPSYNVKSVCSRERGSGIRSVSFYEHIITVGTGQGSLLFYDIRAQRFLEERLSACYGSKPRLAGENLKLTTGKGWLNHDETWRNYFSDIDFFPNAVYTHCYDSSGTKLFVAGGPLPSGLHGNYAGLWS
inactive: [1] -0.132 | [4] -0.141 | [7] 0.197

DDX46, A0A0C4DG89
inactive: [2] -0.074 | epoxomicin 0.155

DOCK8 (UniProt Q8NF50)
inactive: [1] 0.01 | [2] 0.004 | epoxomicin 0.119 | [3] -0.208 | [4] -0.094 | [5] -0.009 | rosiglitazone 0.028 | [6] 0.258 | [7] 0.137

DHRS13 (UniProt Q6UX07)
inactive: [1] 0.157 | [2] 0.139 | [3] -0.135 | [4] -0.077 | [5] 0.225 | [6] 0.143 | [7] 0.098

EID1 (UniProt Q9Y6B2)
inactive: volasertib 0.053 | [2] 0.172 | [3] 0.05 | [4] -0.104 | [7] -0.317
active: epoxomicin 0.83

ELMO1 (UniProt Q92556)
inactive: [2] -0.089 | epoxomicin -0.109 | [3] 0.046 | [5] 0.031 | rosiglitazone 0.076 | [6] -0.078

EZH2 isoform 2 (UniProt Q15910)
inactive: volasertib -0.259 | epoxomicin 0.131 | [3] -0.173 | [5] 0.022 | rosiglitazone 0.243 | [6] 0.155

EPHB4 (UniProt P54760)
inactive: volasertib -0.302

EPHX2 (UniProt E5RI53)
inactive: epoxomicin -0.199 | rosiglitazone -0.248

ERF (UniProt P50548)
inactive: epoxomicin 0.068 | [3] 0.033 | [4] -0.052 | [7] 0.319

DDX11 (UniProt Q96FC9)
inactive: volasertib -0.084 | [2] 0.128 | epoxomicin 0.099 | [3] -0.018 | [5] 0.098 | rosiglitazone 0.052 | [6] -0.04

EDEM2 (UniProt Q9BV94)
Sequence of UniProt Q9BV94 (Q9BV94 whole entry, looked up): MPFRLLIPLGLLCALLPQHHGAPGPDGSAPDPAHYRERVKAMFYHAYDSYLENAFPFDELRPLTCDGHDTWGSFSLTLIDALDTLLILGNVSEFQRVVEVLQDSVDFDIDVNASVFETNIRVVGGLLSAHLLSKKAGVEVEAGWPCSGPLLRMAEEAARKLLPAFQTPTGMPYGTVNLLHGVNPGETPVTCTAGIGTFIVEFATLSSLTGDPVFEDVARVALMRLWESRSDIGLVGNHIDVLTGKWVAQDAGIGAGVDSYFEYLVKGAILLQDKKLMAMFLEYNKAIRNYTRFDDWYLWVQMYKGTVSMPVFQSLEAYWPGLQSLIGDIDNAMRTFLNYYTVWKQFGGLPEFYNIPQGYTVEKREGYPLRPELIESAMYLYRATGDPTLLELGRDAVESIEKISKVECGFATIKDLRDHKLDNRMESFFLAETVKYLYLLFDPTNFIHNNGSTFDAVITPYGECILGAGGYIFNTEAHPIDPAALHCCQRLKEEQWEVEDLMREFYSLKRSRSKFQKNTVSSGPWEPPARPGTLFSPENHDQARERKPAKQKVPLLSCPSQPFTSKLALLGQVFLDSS
inactive: volasertib -0.159 | [2] -0.035 | epoxomicin -0.006 | [3] 0.033 | [4] -0.087 | [5] -0.001 | rosiglitazone -0.077 | [6] -0.003 | [7] 0.161

DENND1A isoform 6 (UniProt Q8TEH3)
active: volasertib -0.856
inactive: [5] 0.112 | rosiglitazone -0.041

FAM135A (UniProt Q9P2D6)
Sequence of UniProt Q9P2D6 (Q9P2D6 whole entry, looked up): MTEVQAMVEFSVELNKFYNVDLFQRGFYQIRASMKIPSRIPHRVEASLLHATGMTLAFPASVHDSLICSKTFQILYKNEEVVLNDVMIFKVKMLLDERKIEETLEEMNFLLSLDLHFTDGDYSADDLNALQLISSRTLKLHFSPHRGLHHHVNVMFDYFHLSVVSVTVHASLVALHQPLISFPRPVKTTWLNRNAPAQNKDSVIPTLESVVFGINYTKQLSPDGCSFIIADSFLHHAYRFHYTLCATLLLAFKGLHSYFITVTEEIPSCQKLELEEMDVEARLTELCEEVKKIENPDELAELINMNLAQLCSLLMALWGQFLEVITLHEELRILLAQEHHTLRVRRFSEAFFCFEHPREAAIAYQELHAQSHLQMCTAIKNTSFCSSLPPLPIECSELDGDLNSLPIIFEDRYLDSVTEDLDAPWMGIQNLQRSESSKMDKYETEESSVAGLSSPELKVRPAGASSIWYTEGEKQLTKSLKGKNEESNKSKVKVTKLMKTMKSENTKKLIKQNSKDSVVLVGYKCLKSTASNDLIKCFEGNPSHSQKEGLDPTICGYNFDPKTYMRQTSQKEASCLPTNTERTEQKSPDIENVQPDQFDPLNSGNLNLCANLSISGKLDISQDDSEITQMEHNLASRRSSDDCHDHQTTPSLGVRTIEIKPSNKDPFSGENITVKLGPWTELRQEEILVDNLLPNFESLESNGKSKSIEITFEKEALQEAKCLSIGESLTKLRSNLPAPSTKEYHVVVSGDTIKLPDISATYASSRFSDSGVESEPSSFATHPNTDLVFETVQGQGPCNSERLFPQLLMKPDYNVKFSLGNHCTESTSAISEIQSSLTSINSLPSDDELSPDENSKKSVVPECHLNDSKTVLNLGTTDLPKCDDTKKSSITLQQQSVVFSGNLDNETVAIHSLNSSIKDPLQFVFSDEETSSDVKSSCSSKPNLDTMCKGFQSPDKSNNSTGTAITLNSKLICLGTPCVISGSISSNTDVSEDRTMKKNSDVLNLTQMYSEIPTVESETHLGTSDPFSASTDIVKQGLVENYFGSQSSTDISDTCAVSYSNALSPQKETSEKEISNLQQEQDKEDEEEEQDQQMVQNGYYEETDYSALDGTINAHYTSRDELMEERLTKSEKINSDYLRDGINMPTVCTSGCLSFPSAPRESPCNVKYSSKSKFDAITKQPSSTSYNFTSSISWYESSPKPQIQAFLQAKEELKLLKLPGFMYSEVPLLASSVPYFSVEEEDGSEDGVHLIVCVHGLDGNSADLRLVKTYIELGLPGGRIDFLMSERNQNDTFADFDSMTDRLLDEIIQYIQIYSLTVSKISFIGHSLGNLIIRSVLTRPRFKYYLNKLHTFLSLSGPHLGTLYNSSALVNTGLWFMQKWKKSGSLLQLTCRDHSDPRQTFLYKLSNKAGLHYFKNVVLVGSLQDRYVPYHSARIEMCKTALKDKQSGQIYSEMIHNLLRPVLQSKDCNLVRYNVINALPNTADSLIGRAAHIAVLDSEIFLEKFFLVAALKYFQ
inactive: [2] -0.068 | epoxomicin -0.088 | [3] 0.009 | [5] 0.079

EIF3J isoform 2 (UniProt O75822)
Sequence of UniProt O75822 (O75822 whole entry, looked up): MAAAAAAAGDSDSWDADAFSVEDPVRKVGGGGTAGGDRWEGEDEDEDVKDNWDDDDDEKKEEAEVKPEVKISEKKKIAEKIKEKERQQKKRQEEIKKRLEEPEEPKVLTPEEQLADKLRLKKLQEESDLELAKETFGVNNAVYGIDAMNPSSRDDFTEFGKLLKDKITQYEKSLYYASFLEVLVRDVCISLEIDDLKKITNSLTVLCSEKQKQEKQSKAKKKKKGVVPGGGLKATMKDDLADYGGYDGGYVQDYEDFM
inactive: volasertib 0.031 | [2] -0.079 | epoxomicin 0.025 | [3] 0.03 | [5] 0.076 | rosiglitazone -0.038 | [6] 0.133

DERPC (UniProt P0CG12)
active: [6] 0.519
inactive: [1] 0.127 | [2] -0.051 | [3] 0 | [4] 0.197 | [5] 0.053 | rosiglitazone 0.04 | [7] 0.025

DCAF4 (UniProt Q8WV16)
inactive: [1] 0.03 | [2] -0.075 | epoxomicin 0.041 | [4] 0.147 | [6] 0.128 | [7] -0.086

DNAH10 (UniProt Q8IVF4)
inactive: [1] 0.066 | [2] -0.146 | epoxomicin 0.072 | [3] -0.17 | [4] -0.183 | [5] -0.008 | rosiglitazone 0.031 | [6] 0 | [7] 0.006

EIF2AK1 (UniProt Q9BQI3)
Sequence of UniProt Q9BQI3 (Q9BQI3 whole entry, looked up): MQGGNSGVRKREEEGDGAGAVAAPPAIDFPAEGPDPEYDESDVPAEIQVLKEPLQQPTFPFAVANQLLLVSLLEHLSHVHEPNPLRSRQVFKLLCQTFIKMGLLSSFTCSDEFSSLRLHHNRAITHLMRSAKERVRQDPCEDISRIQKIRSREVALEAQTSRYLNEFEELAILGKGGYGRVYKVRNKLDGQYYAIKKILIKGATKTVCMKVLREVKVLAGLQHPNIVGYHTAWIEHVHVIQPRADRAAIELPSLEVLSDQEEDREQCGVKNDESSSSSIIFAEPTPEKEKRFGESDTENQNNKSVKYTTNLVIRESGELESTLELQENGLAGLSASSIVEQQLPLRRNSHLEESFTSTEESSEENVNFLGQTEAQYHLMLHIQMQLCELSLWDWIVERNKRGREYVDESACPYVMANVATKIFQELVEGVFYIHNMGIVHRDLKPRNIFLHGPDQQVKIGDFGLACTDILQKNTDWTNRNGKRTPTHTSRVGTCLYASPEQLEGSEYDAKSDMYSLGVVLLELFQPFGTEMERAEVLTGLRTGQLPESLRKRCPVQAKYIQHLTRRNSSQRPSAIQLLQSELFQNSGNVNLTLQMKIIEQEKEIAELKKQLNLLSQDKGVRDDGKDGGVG
inactive: volasertib -0.142 | epoxomicin 0.13 | [3] 0.001 | [4] 0.034 | [5] -0.121 | rosiglitazone -0.025 | [6] 0.006 | [7] -0.082

FADS1 (UniProt F5GYH4)
inactive: [5] 0.026 | rosiglitazone 0.238

EGR1 (UniProt P18146)
inactive: volasertib 0.085 | [2] 0.158 | epoxomicin 0.489 | [3] 0.113 | [4] 0.228 | [5] -0.241 | rosiglitazone 0.08 | [7] -0.56

DCP2 (UniProt Q8IU60)
inactive: volasertib -0.153 | epoxomicin -0.04 | [5] -0.069 | [6] 0.319

CTSS (UniProt P25774)
inactive: [1] -0.027 | [4] 0.126 | [5] -0.021 | [6] 0.051 | [7] -0.034

DDB1 isoform 2 (UniProt Q16531)
inactive: [1] 0.141 | epoxomicin -0.287 | [4] 0.235 | rosiglitazone 0.301 | [7] -0.041

EHBP1 (UniProt Q8NDI1)
inactive: [1] -0.155 | [4] 0.011 | [7] 0.015

EEF1D isoform 3 (UniProt P29692)
inactive: [3] -0.067

DNAJB1 (UniProt M0R128)
inactive: [5] -0.038 | rosiglitazone 0.223

FAM117B (UniProt Q6P1L5)
Sequence of UniProt Q6P1L5 (Q6P1L5 whole entry, looked up): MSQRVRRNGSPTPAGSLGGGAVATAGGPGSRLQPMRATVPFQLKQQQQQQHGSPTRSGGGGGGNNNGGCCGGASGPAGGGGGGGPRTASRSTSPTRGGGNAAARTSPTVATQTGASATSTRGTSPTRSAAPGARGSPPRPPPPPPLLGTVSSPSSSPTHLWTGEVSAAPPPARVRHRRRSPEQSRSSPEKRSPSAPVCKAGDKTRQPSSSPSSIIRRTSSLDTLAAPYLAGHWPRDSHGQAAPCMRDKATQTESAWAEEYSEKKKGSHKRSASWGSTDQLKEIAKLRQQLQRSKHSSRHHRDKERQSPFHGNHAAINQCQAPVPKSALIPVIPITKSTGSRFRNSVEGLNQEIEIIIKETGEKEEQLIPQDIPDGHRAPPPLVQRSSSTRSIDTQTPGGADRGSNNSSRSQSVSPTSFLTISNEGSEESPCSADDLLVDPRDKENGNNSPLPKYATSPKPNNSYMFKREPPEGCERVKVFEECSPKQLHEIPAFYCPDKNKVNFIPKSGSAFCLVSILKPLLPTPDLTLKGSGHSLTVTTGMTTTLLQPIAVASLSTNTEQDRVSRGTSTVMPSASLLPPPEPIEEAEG
inactive: [1] -0.054 | epoxomicin 0.021 | [3] -0.211 | [4] 0.012 | [5] 0.11 | [6] -0.072 | [7] 0.017

FAM160A2 isoform 2 (UniProt Q8N612)
inactive: [1] -0.074 | [2] -0.048 | epoxomicin -0.177 | [4] 0.06 | [5] 0.052 | rosiglitazone -0.046 | [6] 0.287 | [7] -0.258

DOP1A (UniProt Q5JWR5)
inactive: epoxomicin 0.069 | [3] -0.067 | [5] 0.121 | rosiglitazone -0.026

F2RL3 (UniProt Q96RI0)
inactive: volasertib 0.076 | [3] 0.074 | [5] 0.012 | [6] -0.002

DDX27 (UniProt Q96GQ7)
inactive: [1] -0.033 | [2] 0.1 | epoxomicin -0.184 | [3] -0.084 | [4] 0.116 | [5] -0.009 | [6] 0.162 | [7] 0.241

DNM2 isoform 4 (UniProt P50570)
inactive: [1] 0.026 | [2] -0.125 | epoxomicin 0.241 | [3] 0.017 | [4] -0.01 | rosiglitazone 0.038 | [6] 0.027 | [7] -0.252

ELOVL7 (UniProt A1L3X0)
inactive: epoxomicin 0.007 | [3] -0.016 | [6] 0.047
